Data as given in the supplement of paper PMC10849652.
Of roughly 8,800 targets only a part is listed; those with a hit were picked by preference. About 0.5% of all pairs of compound and target were hits.

What was measured:
Assay in all cases: log2 fold change, soluble protein after heating vs DMSO (PISA); higher = thermal stabilisation; K562 lysate, 10 uM; active = over 0.2 and 3.5 SD of the protein, either way, in both replicates (recomputed)
erlotinib = compound: C#Cc1cccc(Nc2ncnc3cc(OCCOC)c(OCCOC)cc23)c1 [erlotinib]
In short: (§1)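 Following dounce homogenisation of K562 pellets in PBS pH 7.4 with 1 mM MgCl2, crude extract at 1 mg/mL protein was incubated for 30 min with 10 μM compound. Aliquots were then heated for 3 min over 48°C-58°C and pooled, NP-40 was added to 0.5% at 4°C, and soluble protein was recovered as the supernatant at 21,000xg for 90 min. Channel-sum-equalised TMTpro 16plex LC-MS/MS quantified this protein. Each value, from duplicates, is a log-two fold change in thermal stability relative to solvent controls.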

[1] = compound: C/C(=N\NC(=O)C1=CC(=CC=C1)S(=O)(=O)N2CCOCC2)/C3=C(C=CC(=C3)Cl)O
In short: as §1

[2] = compound: C1=CC(=CC=C1C2=NC3=C(N2)C=C(C=C3)C(=O)N)OC4=CC=C(C=C4)Cl
In short: as §1

[3] = compound: C1=CC2=C(C=CC(=C2)/C=C\3/C(=O)NC(=NCC4=CC=CS4)S3)N=C1
In short: as §1

[4] = compound: C1=CC2=NC=CN=C2C=C1/C=C/3\C(=O)NC(=O)S3
In short: as §1

[5] = compound: C1=CC=C(C=C1)C2=NC(=C(N2)C3=CC=NC=C3)C4=CC(=C(C=C4)Cl)O
In short: as §1

[6] = compound: C1=CC=C2C(=C1)C3=NNC4=CC=CC(=C43)C2=O
In short: as §1

[7] = compound: C1CCN(C1)C(=O)NC2=CC=CC(=C2)NC3=NC=C(C(=N3)NCCC4=CN=CN4)Br
In short: as §1

[8] = compound: C1CN(CCC1(CC2=CC=C(C=C2)Cl)N)C3=NC=NC4=C3C=CN4
In short: as §1

IRAK-1-4 Inhibitor I = compound: C1COCCN1CCN2C3=CC=CC=C3N=C2NC(=O)C4=CC(=CC=C4)[N+](=O)[O-] [IRAK-1-4 Inhibitor I]
In short: as §1

ibrutinib = compound: C=CC(=O)N1CCC[C@@H](n2nc(-c3ccc(Oc4ccccc4)cc3)c3c(N)ncnc32)C1 [ibrutinib]
In short: as §1

[9] = compound: CC(=O)c1cnc2ccc(-c3cc(Cl)c(O)c(Cl)c3)nc2c1N[C@H]1CC[C@H](CN(C)C)CC1
In short: as §1

ralimetinib = compound: CC(C)(C)Cn1c(N)nc2ccc(-c3[nH]c(C(C)(C)C)nc3-c3ccc(F)cc3)nc21 [ralimetinib]
In short: as §1

[10] = compound: CC(C)(O)CC(=O)NCCn1ccc2ncnc(Nc3ccc(Oc4cccc(C(F)(F)F)c4)c(Cl)c3)c21
In short: as §1

[11] = compound: CC(C)C1=C2N=C(C=C(N2N=C1)NCC3=CC=CC=C3)NCCCCCCN
In short: as §1

[12] = compound: CC1=C(C(CC(=O)N1)C2=CC=C(C=C2)C(F)(F)F)C(=O)NC3=C(C=C4C(=C3)C=NN4)F
In short: as §1

[13] = compound: CC1=C(C2=C(C=C1)C(=O)C3=CC=CC=C3N2CCCN)C
In short: as §1

[14] = compound: CC1=C(C=C(C=C1)NC(=O)C2=CC(=CC=C2)C(C)(C)C#N)NC3=CC4=C(C=C3)N=CN(C4=O)C
In short: as §1

[15] = compound: CC1=C(C=C(C=C1)NC(=O)C2=CC(=CC=C2)N(C)C)NC(=O)C3=CC=C(C=C3)O
In short: as §1

[16] = compound: CC1=CC=C(C=C1)SC2=C3C=C(SC3=CN=C2)C(=O)N
In short: as §1

Measured: log2 fold change

SMG5 (UniProt Q9UPR3)
UniProt Q9UPR3, sequence (Q9UPR3 whole entry, looked up): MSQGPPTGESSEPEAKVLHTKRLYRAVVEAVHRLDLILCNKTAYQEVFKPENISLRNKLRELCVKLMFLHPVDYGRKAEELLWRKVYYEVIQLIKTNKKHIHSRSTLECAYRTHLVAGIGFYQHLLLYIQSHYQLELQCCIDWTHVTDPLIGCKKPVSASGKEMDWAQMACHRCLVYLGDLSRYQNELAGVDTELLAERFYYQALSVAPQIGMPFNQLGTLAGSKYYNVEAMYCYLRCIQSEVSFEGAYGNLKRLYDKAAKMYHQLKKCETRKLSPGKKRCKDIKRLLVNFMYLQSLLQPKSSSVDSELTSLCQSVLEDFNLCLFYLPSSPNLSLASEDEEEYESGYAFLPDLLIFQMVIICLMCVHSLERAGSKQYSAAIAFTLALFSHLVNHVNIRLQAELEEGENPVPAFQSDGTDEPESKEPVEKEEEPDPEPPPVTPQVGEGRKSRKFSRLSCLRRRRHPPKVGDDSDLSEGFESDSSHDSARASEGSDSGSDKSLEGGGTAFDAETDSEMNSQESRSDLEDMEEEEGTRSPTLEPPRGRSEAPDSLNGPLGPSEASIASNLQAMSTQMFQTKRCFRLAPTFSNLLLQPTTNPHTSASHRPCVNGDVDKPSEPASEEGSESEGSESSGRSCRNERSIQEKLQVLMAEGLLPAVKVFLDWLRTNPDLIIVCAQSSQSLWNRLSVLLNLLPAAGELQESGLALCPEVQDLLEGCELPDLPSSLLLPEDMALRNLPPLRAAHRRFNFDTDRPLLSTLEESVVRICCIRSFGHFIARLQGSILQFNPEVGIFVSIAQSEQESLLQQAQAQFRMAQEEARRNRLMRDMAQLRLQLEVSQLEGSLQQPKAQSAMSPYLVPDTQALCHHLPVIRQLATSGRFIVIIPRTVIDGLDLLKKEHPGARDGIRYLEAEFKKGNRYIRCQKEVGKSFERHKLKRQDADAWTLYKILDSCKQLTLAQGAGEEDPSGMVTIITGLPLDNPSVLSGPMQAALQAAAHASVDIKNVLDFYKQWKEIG
inactive: erlotinib -0.037 | [1] -0.038 | [2] 0.028 | [3] -0.008 | [4] -0.012 | [5] -0.074 | [6] -0.035 | [7] -0.004 | [8] -0.043 | IRAK-1-4 Inhibitor I 0.007 | ibrutinib -0.041 | [9] 0.048 | ralimetinib 0.021 | [10] -0.032 | [11] -0.037 | [12] 0.071 | [13] 0.015 | [14] -0.117 | [15] 0.057 | [16] 0.024

SPHK1 isoform 2 (UniProt Q9NYA1)
UniProt Q9NYA1, sequence (Q9NYA1 whole entry, looked up): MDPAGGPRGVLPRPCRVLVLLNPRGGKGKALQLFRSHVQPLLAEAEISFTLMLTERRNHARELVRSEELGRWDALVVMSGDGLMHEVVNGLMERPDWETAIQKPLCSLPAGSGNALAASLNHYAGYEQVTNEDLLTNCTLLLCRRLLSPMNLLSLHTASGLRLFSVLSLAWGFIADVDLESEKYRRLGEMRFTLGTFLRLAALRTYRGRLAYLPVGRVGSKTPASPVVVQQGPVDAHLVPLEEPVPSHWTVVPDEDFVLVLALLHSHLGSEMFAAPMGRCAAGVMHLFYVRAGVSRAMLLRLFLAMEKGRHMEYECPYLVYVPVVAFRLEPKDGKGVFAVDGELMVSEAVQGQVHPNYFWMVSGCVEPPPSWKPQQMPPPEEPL
inactive: erlotinib -0.055 | [1] -0.462 | [2] -0.059 | [3] 0.038 | [4] 0.034 | [5] -0.097 | [6] -0.066 | [7] 0.016 | [8] 0.038 | IRAK-1-4 Inhibitor I 0.018 | ibrutinib -0.088 | [9] 0.029 | ralimetinib 0.124 | [10] 0.061 | [11] 0.021 | [12] 0.041 | [13] 0.041 | [15] -0.061 | [16] -0.036
active: [14] -0.276

SLC12A6 (UniProt Q9UHW9)
inactive: erlotinib -0.014 | [1] -0.073 | [2] -0.047 | [3] 0.013 | [4] -0.006 | [5] -0.028 | [6] -0.01 | [7] -0.024 | [8] 0.068 | IRAK-1-4 Inhibitor I -0.01 | ibrutinib 0.01 | [9] -0.021 | ralimetinib -0.037 | [10] -0.014 | [11] 0.011 | [12] 0.001 | [13] -0.012 | [14] 0.012 | [15] 0.024 | [16] -0.021

SLC38A10 (UniProt Q9HBR0)
inactive: erlotinib 0.007 | [1] -0.128 | [2] -0.006 | [3] -0.065 | [4] -0.009 | [5] 0.02 | [6] -0.127 | [7] 0 | [8] 0.016 | IRAK-1-4 Inhibitor I 0.047 | ibrutinib 0.103 | [9] -0.047 | ralimetinib -0.025 | [10] -0.056 | [11] -0.007 | [12] -0.051 | [13] -0.018 | [14] 0.032 | [15] -0.001 | [16] -0.027

STK24 (UniProt B4DR80)
inactive: erlotinib 0.019 | [1] 0.02 | [2] 0.018 | [3] -0.04 | [4] -0.003 | [5] -0.004 | [6] 0.198 | [7] 0.045 | [8] 0.013 | IRAK-1-4 Inhibitor I -0.007 | ibrutinib 0.024 | ralimetinib 0.005 | [10] 0.024 | [11] 0.001 | [12] -0.019 | [13] -0.019 | [14] -0.018 | [15] -0.019 | [16] -0.018
active: [9] 0.218

SLC25A38 (UniProt Q96DW6)
UniProt Q96DW6, sequence (Q96DW6 whole entry, looked up): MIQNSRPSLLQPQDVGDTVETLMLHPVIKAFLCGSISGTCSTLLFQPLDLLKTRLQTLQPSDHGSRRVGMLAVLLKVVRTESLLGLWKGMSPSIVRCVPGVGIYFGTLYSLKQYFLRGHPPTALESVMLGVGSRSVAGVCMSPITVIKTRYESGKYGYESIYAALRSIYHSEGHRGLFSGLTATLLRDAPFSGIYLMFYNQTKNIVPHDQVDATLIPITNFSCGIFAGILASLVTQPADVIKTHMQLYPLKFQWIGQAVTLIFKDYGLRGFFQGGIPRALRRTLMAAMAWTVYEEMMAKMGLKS
inactive: erlotinib -0.077 | [1] -0.117 | [2] -0.024 | [3] -0.049 | [4] -0.086 | [5] -0.114 | [6] -0.092 | [7] -0.023 | [8] -0.07 | IRAK-1-4 Inhibitor I -0.052 | ibrutinib 0.061 | [9] -0.108 | ralimetinib -0.074 | [10] -0.003 | [11] -0.114 | [12] -0.153 | [13] -0.437 | [14] 0.002 | [15] 0.115 | [16] 0.04

SLC25A32 (UniProt Q9H2D1)
UniProt Q9H2D1, sequence (Q9H2D1 whole entry, looked up): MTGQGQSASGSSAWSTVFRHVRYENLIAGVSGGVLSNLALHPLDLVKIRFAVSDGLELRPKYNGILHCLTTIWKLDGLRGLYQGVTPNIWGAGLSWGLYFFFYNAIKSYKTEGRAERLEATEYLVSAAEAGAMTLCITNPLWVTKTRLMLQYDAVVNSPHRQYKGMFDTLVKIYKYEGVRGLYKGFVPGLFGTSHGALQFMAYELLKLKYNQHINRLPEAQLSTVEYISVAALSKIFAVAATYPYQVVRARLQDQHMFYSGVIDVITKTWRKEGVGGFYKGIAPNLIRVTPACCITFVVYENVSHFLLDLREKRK
inactive: erlotinib 0.035 | [1] 0.02 | [2] -0.062 | [3] 0.011 | [4] -0.013 | [5] -0.027 | [6] 0.056 | [7] 0.018 | [8] -0.002 | IRAK-1-4 Inhibitor I 0.029 | ibrutinib 0.029 | [9] 0.005 | ralimetinib 0.006 | [10] -0.017 | [11] -0.017 | [12] -0.03 | [13] -0.031 | [14] 0.048 | [15] -0.021 | [16] -0.007

STMN3 (UniProt Q9NZ72)
UniProt Q9NZ72, sequence (Q9NZ72 whole entry, looked up): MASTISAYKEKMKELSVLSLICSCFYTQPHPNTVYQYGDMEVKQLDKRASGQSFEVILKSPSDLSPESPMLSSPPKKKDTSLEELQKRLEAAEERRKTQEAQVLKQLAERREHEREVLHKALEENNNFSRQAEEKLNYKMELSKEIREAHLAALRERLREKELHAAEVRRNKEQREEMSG
inactive: erlotinib 0.012 | [1] 0.01 | [2] -0.003 | [3] -0.122 | [4] -0.062 | [5] -0.026 | [6] 0.043 | [7] -0.097 | [8] 0.091 | IRAK-1-4 Inhibitor I -0.006 | ibrutinib 0.006 | [9] -0.028 | ralimetinib 0.093 | [10] 0.025 | [11] -0.089 | [12] -0.003 | [13] -0.059 | [14] 0.012 | [15] -0.011 | [16] 0.009

TADA3 (UniProt O75528)
inactive: erlotinib 0.02 | [1] -0.046 | [2] 0.032 | [3] -0.073 | [4] -0.04 | [5] 0.048 | [6] 0.009 | [7] -0.058 | [8] 0.053 | IRAK-1-4 Inhibitor I 0.018 | ibrutinib 0.032 | [9] 0 | ralimetinib -0.013 | [10] -0.022 | [11] 0.018 | [12] -0.003 | [13] -0.005 | [14] 0.054 | [15] 0.024 | [16] -0.011

TANK (UniProt Q92844)
inactive: erlotinib 0 | [1] -0.089 | [2] -0.015 | [3] -0.069 | [4] 0.003 | [5] 0.025 | [6] 0.089 | [7] 0.082 | [8] 0 | IRAK-1-4 Inhibitor I 0.028 | ibrutinib 0.042 | [9] 0.086 | ralimetinib -0.049 | [10] -0.003 | [11] 0.044 | [12] 0.061 | [13] 0.018 | [14] 0 | [15] 0.054 | [16] 0.002

SLC25A17 (UniProt O43808)
UniProt O43808, sequence (O43808 whole entry, looked up): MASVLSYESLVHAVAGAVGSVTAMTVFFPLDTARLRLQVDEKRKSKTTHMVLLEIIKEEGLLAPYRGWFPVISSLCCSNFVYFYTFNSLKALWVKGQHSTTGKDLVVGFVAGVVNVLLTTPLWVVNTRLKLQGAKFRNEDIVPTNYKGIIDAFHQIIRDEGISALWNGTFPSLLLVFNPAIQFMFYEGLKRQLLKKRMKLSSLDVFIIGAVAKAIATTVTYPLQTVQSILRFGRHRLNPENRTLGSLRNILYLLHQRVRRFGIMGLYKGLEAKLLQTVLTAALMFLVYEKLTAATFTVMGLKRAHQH
inactive: erlotinib 0.035 | [1] 0.057 | [2] 0.061 | [3] 0.014 | [4] -0.015 | [5] 0.012 | [6] -0.021 | [7] 0.012 | [8] 0.03 | IRAK-1-4 Inhibitor I 0.056 | ibrutinib -0.007 | [9] -0.043 | ralimetinib 0.047 | [10] -0.019 | [11] 0.037 | [12] 0.001 | [13] 0.029 | [14] 0.03 | [15] -0.01 | [16] 0.044

STK39 (UniProt Q9UEW8)
inactive: erlotinib 0.006 | [1] 0.08 | [2] -0.001 | [3] -0.014 | [4] -0.03 | [5] 0 | [6] -0.133 | [7] -0.004 | [8] -0.013 | IRAK-1-4 Inhibitor I -0.003 | ibrutinib -0.114 | [9] 0.011 | ralimetinib 0.012 | [10] -0.041 | [11] -0.015 | [12] 0.007 | [13] -0.045 | [14] -0.02 | [15] 0.037 | [16] -0.019

STOML2 (UniProt Q9UJZ1)
UniProt Q9UJZ1, sequence (Q9UJZ1 whole entry, looked up): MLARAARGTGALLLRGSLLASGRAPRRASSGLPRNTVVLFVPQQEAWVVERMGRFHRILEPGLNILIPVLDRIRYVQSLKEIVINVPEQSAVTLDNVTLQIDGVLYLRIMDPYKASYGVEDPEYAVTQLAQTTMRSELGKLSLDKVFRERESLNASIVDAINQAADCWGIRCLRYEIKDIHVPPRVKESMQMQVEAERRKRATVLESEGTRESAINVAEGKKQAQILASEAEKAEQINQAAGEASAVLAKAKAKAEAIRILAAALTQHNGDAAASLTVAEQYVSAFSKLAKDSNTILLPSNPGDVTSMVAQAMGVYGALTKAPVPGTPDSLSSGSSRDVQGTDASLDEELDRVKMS
inactive: erlotinib -0.021 | [1] 0.018 | [2] 0.04 | [3] -0.049 | [4] 0.037 | [5] 0.012 | [6] -0.063 | [7] 0.023 | [8] 0.027 | IRAK-1-4 Inhibitor I 0.036 | ibrutinib 0.017 | [9] -0.012 | ralimetinib -0.015 | [10] -0.028 | [11] 0.033 | [12] -0.025 | [13] -0.04 | [14] 0 | [15] 0.002 | [16] -0.006

SPIRE1 (UniProt Q08AE8)
UniProt Q08AE8, sequence (Q08AE8 whole entry, looked up): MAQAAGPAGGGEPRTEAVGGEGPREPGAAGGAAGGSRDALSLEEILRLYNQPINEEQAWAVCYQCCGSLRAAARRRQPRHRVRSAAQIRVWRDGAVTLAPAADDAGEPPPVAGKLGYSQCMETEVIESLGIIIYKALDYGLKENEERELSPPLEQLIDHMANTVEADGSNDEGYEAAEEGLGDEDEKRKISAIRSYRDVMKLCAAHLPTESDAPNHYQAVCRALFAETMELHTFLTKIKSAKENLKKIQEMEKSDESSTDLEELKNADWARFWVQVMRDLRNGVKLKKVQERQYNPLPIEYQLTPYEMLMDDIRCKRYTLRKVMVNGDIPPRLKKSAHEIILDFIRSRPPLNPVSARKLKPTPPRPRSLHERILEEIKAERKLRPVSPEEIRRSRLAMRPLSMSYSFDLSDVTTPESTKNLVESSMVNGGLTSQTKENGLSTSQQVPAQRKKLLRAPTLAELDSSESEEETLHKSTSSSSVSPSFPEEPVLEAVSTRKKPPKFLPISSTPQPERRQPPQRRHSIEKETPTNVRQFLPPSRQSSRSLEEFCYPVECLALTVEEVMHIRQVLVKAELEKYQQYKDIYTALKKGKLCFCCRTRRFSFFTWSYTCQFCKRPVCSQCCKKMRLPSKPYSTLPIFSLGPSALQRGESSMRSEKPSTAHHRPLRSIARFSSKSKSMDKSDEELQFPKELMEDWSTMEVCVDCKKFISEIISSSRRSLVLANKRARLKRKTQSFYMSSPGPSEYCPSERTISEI
inactive: erlotinib -0.062 | [1] 0.054 | [2] -0.032 | [3] 0.068 | [4] -0.067 | [5] 0.027 | [6] 0.022 | [7] 0.013 | [8] -0.024 | IRAK-1-4 Inhibitor I -0.032 | ibrutinib 0.082 | [9] -0.031 | ralimetinib -0.028 | [10] 0.011 | [11] -0.014 | [12] -0.069 | [13] 0.002 | [14] 0.014 | [15] 0.016 | [16] -0.05

SPATA5L1 (UniProt Q9BVQ7)
UniProt Q9BVQ7, sequence (Q9BVQ7 whole entry, looked up): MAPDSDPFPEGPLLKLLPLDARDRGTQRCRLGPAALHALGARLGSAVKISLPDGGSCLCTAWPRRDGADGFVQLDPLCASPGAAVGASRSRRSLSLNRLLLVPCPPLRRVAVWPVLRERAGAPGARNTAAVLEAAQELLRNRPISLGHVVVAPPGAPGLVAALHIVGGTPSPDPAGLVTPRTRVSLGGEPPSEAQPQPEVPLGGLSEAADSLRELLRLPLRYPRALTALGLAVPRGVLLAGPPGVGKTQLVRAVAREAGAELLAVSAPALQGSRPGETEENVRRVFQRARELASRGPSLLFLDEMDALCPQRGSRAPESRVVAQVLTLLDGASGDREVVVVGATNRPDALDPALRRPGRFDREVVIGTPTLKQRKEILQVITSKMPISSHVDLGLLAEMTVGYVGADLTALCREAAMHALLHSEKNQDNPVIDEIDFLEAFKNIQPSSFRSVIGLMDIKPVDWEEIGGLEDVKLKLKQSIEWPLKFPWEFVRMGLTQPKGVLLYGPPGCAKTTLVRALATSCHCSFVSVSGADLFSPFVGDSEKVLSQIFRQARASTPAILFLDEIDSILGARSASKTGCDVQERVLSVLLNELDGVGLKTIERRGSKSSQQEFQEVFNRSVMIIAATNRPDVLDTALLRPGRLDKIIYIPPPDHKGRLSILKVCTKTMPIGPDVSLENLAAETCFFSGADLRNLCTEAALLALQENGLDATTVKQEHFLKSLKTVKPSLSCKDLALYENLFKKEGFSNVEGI
inactive: erlotinib 0.09 | [1] -0.053 | [2] -0.017 | [3] 0.044 | [4] 0.004 | [5] 0.069 | [6] 0.01 | [7] 0.027 | [8] 0.032 | IRAK-1-4 Inhibitor I 0.015 | ibrutinib -0.007 | [9] 0.02 | ralimetinib 0.037 | [10] -0.054 | [11] 0.018 | [12] -0.004 | [13] -0.052 | [14] -0.007 | [15] 0.026 | [16] -0.008

SLC16A1 (UniProt P53985)
UniProt P53985, sequence (P53985 whole entry, looked up): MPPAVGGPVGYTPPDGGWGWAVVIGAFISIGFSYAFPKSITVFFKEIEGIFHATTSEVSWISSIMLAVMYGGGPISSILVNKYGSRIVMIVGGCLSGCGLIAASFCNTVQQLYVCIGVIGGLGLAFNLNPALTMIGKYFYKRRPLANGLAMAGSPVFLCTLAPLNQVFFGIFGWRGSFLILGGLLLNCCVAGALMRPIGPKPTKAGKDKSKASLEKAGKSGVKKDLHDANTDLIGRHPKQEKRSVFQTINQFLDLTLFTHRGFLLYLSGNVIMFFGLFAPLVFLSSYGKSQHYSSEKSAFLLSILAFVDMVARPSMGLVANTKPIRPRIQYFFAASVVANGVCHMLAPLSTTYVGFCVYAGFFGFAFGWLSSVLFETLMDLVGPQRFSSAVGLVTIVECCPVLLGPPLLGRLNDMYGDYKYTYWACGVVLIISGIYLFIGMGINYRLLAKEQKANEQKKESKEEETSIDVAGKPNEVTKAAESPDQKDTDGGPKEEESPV
inactive: erlotinib -0.007 | [1] -0.038 | [2] 0.036 | [3] 0.029 | [4] -0.018 | [5] 0.034 | [6] 0.034 | [7] -0.024 | [8] 0.004 | IRAK-1-4 Inhibitor I 0.032 | ibrutinib -0.023 | [9] 0.002 | ralimetinib 0.015 | [10] 0.015 | [11] 0.003 | [12] -0.039 | [13] -0.03 | [14] 0.042 | [15] 0 | [16] -0.006
